From PubChem BioAssay AID630 (Emory University Molecular Libraries Screening Center, 2007)
The whole screen tested about 88,000 compounds, of which about 260 (0.3%) were called active.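 Rule for the calls: active = compounds that reduce the energy-transfer binding signal between the protein and its labelled peptide by more than half; inactive = the rest.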 For the sample, actives were picked, then their nearest neighbours and some compounds at random.

Molecular target: Mothers against decapentaplegic homolog 3 (Homo sapiens) (UniProt P84022)
Sequence (P84022 whole entry, looked up): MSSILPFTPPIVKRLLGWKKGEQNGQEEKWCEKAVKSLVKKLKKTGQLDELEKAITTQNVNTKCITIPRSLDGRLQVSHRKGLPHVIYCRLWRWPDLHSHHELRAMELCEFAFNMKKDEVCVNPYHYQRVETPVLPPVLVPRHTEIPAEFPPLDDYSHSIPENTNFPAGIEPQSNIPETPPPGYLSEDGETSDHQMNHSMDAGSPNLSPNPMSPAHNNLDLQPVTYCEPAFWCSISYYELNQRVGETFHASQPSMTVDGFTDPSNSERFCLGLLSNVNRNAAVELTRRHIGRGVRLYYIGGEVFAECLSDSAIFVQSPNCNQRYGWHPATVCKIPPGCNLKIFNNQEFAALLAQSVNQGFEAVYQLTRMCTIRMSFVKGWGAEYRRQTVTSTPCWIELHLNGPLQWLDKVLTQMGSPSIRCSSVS
Assay: blockers of Smad3 binding to FoxH1 – biochemical, TR-FRET, primary screen (AID 630);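 note: 0% = Smad3 plus labelled peptide maximal FRET and 100% = peptide-only background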
Settings: TR-FRET Smad3/Dy647-FoxH1 peptide binding, europium anti-His; at 25 µM; hits give high values

Structure (SMILES) | inhibition
COC(=O)c1cc(NC(=O)CC2C(=O)NCCN2C(=O)c2ccc(F)cc2)cc(C(=O)OC)c1 (centres undefined) | -2.76% (inactive)
CCOC(=O)c1c(NC(=O)CCl)sc(C(=O)N(CC)CC)c1C | 14.1% (inactive)
O=C(Cc1c[nH]c2ccccc12)OCCOC(=O)Cc1c[nH]c2ccccc12 | 0.81% (inactive)
CC(=O)C1=C(C)NC(=O)NC1c1cc(Br)ccc1OCC#N (centres undefined) | 5.31% (inactive)
COc1ccc(Nc2cc(=O)oc3ccccc23)cc1 | 1.47% (inactive)
N#CC1=C(N)N(c2ccccc2)C2=C(C(=O)CCC2)C1c1ccccc1 (centres undefined) | -6.32% (inactive)
COC(=O)c1ccc(NC(=O)c2ccco2)cc1 | 66.7% [fluorescence artefact?] (active)
COc1ccccc1CNS(=O)(=O)c1ccc(C)cc1 | 9.13% (inactive)
O=C(NC1(C(F)(F)F)NC(=O)N(Cc2cccnc2)C1=O)c1ccccc1Cl (centres undefined) | 40.1% (inactive)
CCOc1cc2[nH]c(=S)n(Cc3ccc(C(=O)NCCOC)cc3)c(=O)c2cc1OCC | -0.98% (inactive)
COC(=O)c1ccc(CSc2nc3cc(Cl)ccc3o2)cc1 | 8.67% (inactive)
Cc1c(CCO)c(=O)n(-c2ccccc2)n1S(=O)(=O)c1ccc(F)cc1 | -23.9% (inactive)
NC1=NC(=O)C2(COC(c3ccccc3Cl)OC2)S1 (centres undefined) | 8.22% (inactive)
O=C(NCCCCCCNC(=O)NCc1ccco1)NCc1ccco1 | 10.3% (inactive)
C=C(C)CNC(=S)/N=c1\scc(C)n1CC | 91.6% (active)
COc1ccc(-c2nn(-c3ccccc3)cc2C(=O)Nc2nccs2)cc1OC | -5% (inactive)
CC1(C)C2CCC13CS(=O)(=O)NC3C2 (centres undefined) | 7.24% (inactive)
CC(C)Oc1ccc(Oc2ccc(C(F)(F)F)cn2)cc1 | 0.6% (inactive)
CC(=O)N1CCCc2cc(S(=O)(=O)CCC(=O)N3CCN(c4ccccc4)CC3)ccc21 | 3.39% (inactive)
Cc1ccccc1CSCCNC(=O)c1ccc(Cl)c(S(=O)(=O)N2CCOCC2)c1 | 4.77% (inactive)
CCOc1ccc(CN(Cc2ccco2)S(=O)(=O)c2ccc(-n3cnnn3)c(OC)c2)cc1 | -8.78% (inactive)
COc1cccc(-n2c(Cc3cc(=O)[nH]c(=O)[nH]3)nnc2SCC(=O)Nc2ccccc2)c1 | 4.97% (inactive)
COc1ccc(C(=O)CN2C(=O)NC(C)(c3ccc(C)cc3)C2=O)cc1OC (centres undefined) | 0.23% (inactive)
Cn1c2c(c(=O)n(C)c1=O)C(c1cccc([N+](=O)[O-])c1)Nc1ccccc1O2 (centres undefined) | -10.5% (inactive)

Structure (SMILES) | inhibition
CCn1c(C)nc2cc(C(=O)NNS(=O)(=O)c3ccc(C)cc3C)ccc21 | 2.77% (inactive)
Cc1nn(-c2ncc(C(F)(F)F)cc2Cl)c(=O)n1-c1ccccc1 | 9.91% (inactive)
Cc1oc(-c2ccccc2Cl)[n+]([O-])c1C | 2.52% (inactive)
CC1=CC(=O)C=CC1(C)C(Cl)(Cl)Cl (centres undefined) | -10.9% (inactive)
CCN1C(=O)C(CC(=O)Nc2cc(C)ccc2C)SC1=Nc1ccc(S(N)(=O)=O)cc1 (centres undefined) | -12.6% (inactive)
Cc1ccc(S(=O)(=O)N(c2cccc(C)c2)C2CCS(=O)(=O)C2)cc1 (centres undefined) | 0.21% (inactive)
FC(F)(F)c1ccc2nnc(-c3c(Cl)cccc3Cl)n2c1 | -1.74% (inactive)
COc1ccc(NC(=O)C(CC(C)C)NS(=O)(=O)c2ccc3c(c2)CCN3C(C)=O)cc1OC (centres undefined) | 2.09% (inactive)
Cc1cccc(C(=O)O)c1C[C@@H]1NCC[C@@H]2c3ccccc3N[C@@H]12 | 8.15% (inactive)
CCCCOc1ccc(N(CC(=O)NCC2CCCO2)C(=O)CCC(=O)Nc2cc(C)ccn2)cc1 (centres undefined) | 2.38% (inactive)
Oc1c(Br)cc(CN(Cc2cc(Br)c(O)c(Br)c2)C2CCCCC2)cc1Br | 98.7% (active)
Cc1ccc(S(=O)(=O)NCC(C)NS(C)(=O)=O)cc1 (centres undefined) | -1.07% (inactive)
Cc1ccc(-c2noc(CSc3nnc(-c4cccs4)n3C)n2)cc1 | -3.4% (inactive)
CC(C)(C)NC(=O)CN(Cc1cccs1)C(=O)CNS(=O)(=O)c1ccccc1 | -8.34% (inactive)
N#CC1=C(SCc2ccc(C#N)cc2)N=C(N)C(c2nc(-c3ccccc3)cs2)C12CCCCC2 (centres undefined) | -3.23% (inactive)
CCc1cccc(C)c1N(C(=O)Cn1c(CO)nc2ccccc21)C(C)COC (centres undefined) | -3.83% (inactive)
COC(=O)c1ccc(Cc2ccccc2)o1 | 6.44% (inactive)
Cc1ccc(-c2cnc(NC(=O)CCC(=O)N(C)Cc3ccccc3)n2C)cc1 | 8.43% (inactive)
Cn1nc(-c2ccccc2)c(-c2nc(-c3ccc(Cl)cc3)no2)c1Cl | 2.93% (inactive)
Cc1ccc(CS(=O)(=O)CCC(=O)NC2CC2)cc1 | 6.21% (inactive)
COc1ccc(S(=O)(=O)N/N=C\c2ccc(OC)c(COc3ccc(C)cc3[N+](=O)[O-])c2)cc1 | -3.11% (inactive)
O=C(Cc1ccc(-n2c(=O)c3sccc3n(Cc3ccc(F)cc3)c2=O)cc1)NCc1ccco1 | -21.8% (inactive)
C[C@@]12CC[C@H]3c4ccc(O)cc4CC[C@@H]3[C@H]1CC[C@H]2OC(=O)CCC1CCCC1 | 39.6% (inactive)
COc1ccc(C(C)=O)cc1CN1C(=O)NC2(CCCCC2C)C1=O (centres undefined) | 3.22% (inactive)

Structure (SMILES) | inhibition
Cc1ccc(-c2nc3ccccc3[nH]2)cc1N | 10.8% (inactive)
O=C(N/N=C/c1ccc(O)cc1)/C(=C/c1ccc([N+](=O)[O-])cc1)NC(=O)c1ccccc1 | -3.81% (inactive)
O=C1CSC(c2ccc(Cl)cc2)N1 (centres undefined) | 13.1% (inactive)
Cc1cc2nc(SCCN3CCOCC3)[nH]c2cc1C | 2.4% (inactive)
Cc1c(O)c(Br)c(C)c(O)c1Br (tested in a mixture with another compound) | 94% (active)
CCOCCCNC(=O)C(NC(=O)c1ccc(=O)[nH]c1)c1ccc(C)cc1 (centres undefined) | -19.1% (inactive)
CCOCCCNC(=O)C(NC(=O)CNC(=O)c1ccccc1)c1ccc(C)cc1 (centres undefined) | -6.68% (inactive)
CCN(CC)Cc1cc(C(C)=O)ccc1O | -9.81% (inactive)
COC(=O)C1=C(C)Nc2ncnn2C1c1cccnc1 (centres undefined) | -10.7% (inactive)
O=C(NCC(=O)N(Cc1cccs1)C(C(=O)NC1CCCCC1)c1ccco1)c1cccs1 (centres undefined) | 0.62% (inactive)
Cc1cccc(C(=O)Nc2ccccc2N2CCN(c3ccc(F)cc3)CC2)c1 | 3.31% (inactive)
Cc1nnc(SCc2nc3ccccc3nc2C)s1 | 1.94% (inactive)
CCOC(=O)C1=C(C)NC(SC)=NC1c1ccccc1 (centres undefined) | -3.1% (inactive)
COc1cc(OC)c(-n2c(C)cc(C=O)c2C)cc1Cl | 2.99% (inactive)
c1ccc(CC2CCN(c3nc4ccccc4n4cnnc34)CC2)cc1 | -10% (inactive)
COc1ccc(C(C#N)Nc2ccccc2C)cc1 (centres undefined) | -2.51% (inactive)
Cn1nc(-c2ccccc2)c(CSc2cccc(Cl)c2)c1Cl | -0.19% (inactive)
O=C(NC1CCC(O)CC1)c1ccc(S(=O)(=O)NCc2ccco2)cc1 (centres undefined) | 1.61% (inactive)
COc1ccc(S(=O)(=O)N2CCOCC2)c(C)c1C | 15.3% (inactive)
CC(=NCc1ccco1)c1c(C(F)(F)F)[nH]n(-c2nc3ccccc3s2)c1=O | 3.18% (inactive)
Nn1c(Cc2cccc3ccccc23)nnc1SCC(=O)N1CC(=O)Nc2ccccc21 | -9.99% (inactive)
CCCCN1C(=O)CC(N2CCOCC2)C1=O (centres undefined) | -0.67% (inactive)
N#C/C(=C\c1ccccc1)c1n[nH]c(Cn2cncn2)n1 | 8.55% (inactive)
Cc1nn(Cc2ccccc2)c2c1C(c1ccccc1)C(C#N)=C(N)O2 (centres undefined) | 5.74% (inactive)

Structure (SMILES) | inhibition
CC(C)(C)c1ccc(C(=O)NCC(=O)OCN2C(=O)c3ccccc3C2=O)cc1 | -15.4% (inactive)
Cc1cccc(NC(=O)CSc2nc3c(c(=O)[nH]2)CCCC3)c1C | 5.9% (inactive)
O=C(O)[C@@H]1CS[C@]2(CCCN(Cc3ccccc3)C2)N1 | 7.7% (inactive)
FC(F)(F)c1cnc(Oc2ccccc2-c2nnc(-c3ccc(Cl)cc3)o2)c(Cl)c1 | 6.7% (inactive)
Cc1cc(SCC(=O)c2ccccc2)nc(SCC(=O)c2ccccc2)n1 | -1.72% (inactive)
Cn1ncc2c(Nc3cccc4ccccc34)ncnc21 | 2.63% (inactive)
C=CCN(C(=O)Nc1ccc2oc(C)nc2c1)c1ccccc1 | 1.13% (inactive)
CC(C)(C)C(=O)c1cnc(Nc2ccccc2)s1 | -2.94% (inactive)
Clc1ccc(C2=CSC3=Nc4cccc5cccc(c45)N23)cc1 | 19.6% (inactive)
Cc1ccnc(NC(=O)c2ccc(NC(=O)c3ccco3)cc2)c1 | 8.59% (inactive)
O=C(O)/C=C/C(=O)Nc1ccc2c(c1)-c1ccccc1C2 | 0.91% (inactive)
CCOc1ccc(S(=O)(=O)NCC2CCCO2)cc1 (centres undefined) | -12% (inactive)
CC1CCCCC1NC(=O)C1CCCN1S(=O)(=O)c1cccc2nsnc12 (centres undefined) | -19.4% (inactive)
O=C(CSCc1ccccc1)N1CCc2ccccc21 | -1.3% (inactive)
Cc1cc(C)n(-c2cc(Oc3ccccc3)ncn2)n1 | 3.36% (inactive)
O=C(Nc1cccc2ccccc12)N1CCN(Cc2ccc3c(c2)OCO3)CC1 | 8.91% (inactive)
Cc1cc(N/C=C\C(=O)c2ccc(Cl)c(Cl)c2)no1 | -20.1% (inactive)
C=CCC(NCc1ccco1)c1ccc(OC)cc1 (centres undefined) | 2.67% (inactive)
CCCCCCOc1ccc(OC(=O)c2cccnc2)cc1 | 0.33% (inactive)
COc1ccc(C)cc1S(=O)(=O)NCCc1ccccc1 | 7.34% (inactive)
Cc1ccc(NC(=O)CSCC(=O)N2CCOCC2)cc1 | 8.2% (inactive)
CCOc1ccc(N=C2NC(=O)S/C2=C\c2ccc(O)cc2)cc1 | -8.11% (inactive)
